Screening data: PubChem, National Center for Advancing Translational Sciences (NCATS)
This is a sample that favours compounds with a hit; in the whole collection about 2.8% have one here.
Giardia kill: kills Giardia lamblia | Giardia lamblia trophozoite viability | activity change, % at 7.66 µM, hits read low | 340,000 tested, 0.15% active | AID 540267; in the data active = activity change below about -80%; inconclusive = between about -30% and that limit;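 also: parasites exposed to compound for two days anaerobically before the ATP read; % is scaled to controls: 0 for no effect and ±100 for the full control effect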
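Giardia lamblia trophozoites (100 cells/well) were incubated with compounds for 48 h at 37 deg C under anaerobic conditions. Viability was read as ATP content by one-step luminescence after 15-30 min at room temperature.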
DRD3 antagonist: blocks the human D3 dopamine receptor; P35462; D3R cells, DiscoveRx beta-arrestin luminescence, antagonist mode; hits give low values; max response, negative = inhibition, %; 360,000 tested, 2.5% active; AID 652054; in the data active = max response below about -50%; inconclusive = no clear call, values can overlap the other calls; also: % is scaled to controls: 0 for no effect and ±100 for the full control effect
Target sequence (P35462 whole entry, looked up): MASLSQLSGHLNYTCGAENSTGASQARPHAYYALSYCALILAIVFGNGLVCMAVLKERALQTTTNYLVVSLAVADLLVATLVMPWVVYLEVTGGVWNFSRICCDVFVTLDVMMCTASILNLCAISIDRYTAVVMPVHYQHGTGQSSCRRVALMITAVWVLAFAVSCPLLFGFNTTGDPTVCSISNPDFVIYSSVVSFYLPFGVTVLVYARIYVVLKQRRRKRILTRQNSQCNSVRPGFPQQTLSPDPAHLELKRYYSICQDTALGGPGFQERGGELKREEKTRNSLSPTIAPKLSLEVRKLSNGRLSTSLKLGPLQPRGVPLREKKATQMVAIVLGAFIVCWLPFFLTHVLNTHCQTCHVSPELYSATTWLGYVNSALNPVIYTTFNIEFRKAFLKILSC
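Cells expressing the human receptor were seeded at 1500 cells/well, incubated overnight at 37 degrees C in 5% CO2, then exposed to library compounds with dopamine controls for 90 minutes at 37 degrees C before luminescent detection.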
B2AR arrestin: beta2AR (human) beta-arrestin recruitment activity; beta-arrestin recruitment to beta2AR, cell-based reporter; P07550; AID 492947; 330,000 tested, 0.02% active; Potency, µM (titrated, usually from 46.1 µM), for the others: at the highest dose activation, hits mostly activators; active = well fitted activation curve with a large enough effect; inconclusive = small, poorly fitted or top-dose-only effect;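 also: potency is read from the fitted curve at half-maximal effect; 0% = DMSO controls and full agonism = EC100 isoproterenol or metaproterenol; nearly all actives have a fitted effect of over 65% in size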
DRD3 agonist: activates the human D3 dopamine receptor | 410,000 tested, 0.58% active | P35462 | D3R DiscoveRx beta-arrestin cells, luminescence, 90 min | AID 652048 | max activation, %; in the data active = max activation above about 30%; also: 0% is about no effect
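Agonist-mode cell screen: cells plated at 1500/well and incubated overnight at 37 °C, then exposed to library compounds for 90 min at 37 °C. Detection reagent was added for 30–60 min at room temperature, and luminescence was read.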
Numbers without * were called inactive; ? = inconclusive; · = no result given; ! = not confirmed by another sample; [ ] = another dose, or the depositor's remark.

SMILES	Giardia kill	DRD3 antagonist	B2AR arrestin	DRD3 agonist
FC(F)(F)c1cccc(N2CCN(CC3CC=CCC3)CC2)c1 (stereo unspecified)	-5.3	-65.6*	-0.1%	-17.4
CCOc1cc(NC(=O)C2CCCCC2)c(OCC)cc1NC(=O)c1ccccn1	19.4	16.8	-1.1%	49.0*
CCc1ccc2ncc3c(-c4ccc(F)cc4)nn(CC(=O)NCc4ccccc4)c3c2c1	·	·	·	-9.4
COc1ccc(/C=N/N2CCN(c3ccc(Cl)cc3)CC2)cc1	13.3	-1.6	-0.2%	-2.3
O=S(=O)(Nc1ccc2c(c1)nc1n2CCN(Cc2ccccc2)C1)c1ccc(Cl)cc1	-16.3	-58.2*	0.1%	-4.3
CC(O)(c1cccc(F)c1)c1nc(-c2cccc(C(F)(F)F)c2)cs1 (stereo unspecified)	·	-53.1*	·	-16.2
Cc1ccc(OCCN2CCNCC2)c([N+](=O)[O-])c1	1.4	-86.6*	-0.4%	-11.2
C=CC[n+]1c(-c2ccc(C)cc2)csc1Nc1c(C)n(C)n(-c2ccccc2)c1=O	-1.8	-17.2	0.4%	-11.5
CCCCC#Cc1ccc2c(c1)COc1c3ccccc3nn1-2	-14.2	77.5	0.1%	31.5*
COc1ccc([N+](=O)[O-])cc1NC(=O)CCN1CCN(c2ccccc2OC)CC1	-6.5	-75.5*	-0.5%	5.8
CCCCCCCCNS(=O)(=O)CCNCc1ccco1	-28.4	-4.7	·	37.2*
OC(COc1ccc2c(c1)OCO2)CN1CCCCC1 (stereo unspecified)	6.8	-6.9	0.2%	-12.6
Cn1nnnc1SCCCNCc1ccc(-c2cccc(Cl)c2)o1	·	·	·	-17.9
CC(C)C[C@H](NC(=O)[C@H](CCc1ccccc1)NC(=O)CN1CCOCC1)C(=O)N[C@@H](Cc1ccccc1)C(=O)N[C@@H](CC(C)C)C(=O)[C@@]1(C)CO1	·	·	·	6.9
CCOc1ccc(CCNC(=O)CCCc2nnc3n(CC(C)C)c(=O)c4sccc4n23)cc1	·	·	·	-9.2
Cn1c(=O)c2c(ncn2CC(=O)OCC(=O)NNC(=O)c2ccc(Cl)cc2)n(C)c1=O	7.4	-124.0*	1.9%	-23.8
CCCCCCC#Cc1ccc2c(c1)COc1c3ccccc3nn1-2	5.1	21.1	-1.0%	0.5
OC(CNC1CCCC1)COc1ccccc1Br (stereo unspecified)	-6.1	-19.2	0.0%	-7.0
COc1cccc(CNc2nc3ccccc3n2C)c1O	?	-56.7*	-1.1%	-15.8
CCN1CCN(Cc2c(OC)ccc3ccccc23)CC1	11.0	?	-0.4%	-30.2
Cc1ccc(S(=O)(=O)N2CCOCC2)cc1C(=O)Nc1ccccc1C(=O)O	·	·	·	26.4
CCOc1ccc(NC(=O)NCCN2CCN(c3ccccc3F)CC2)cc1	7.8	-69.2*	0.3%	8.0
CC1CCCN(CCCNC(=O)c2cc3c(Cl)nc4ccccc4c3s2)C1 (stereo unspecified)	9.0	-64.6*	0.6%	-12.9
S=c1[nH]nc(-c2ccc(Br)o2)n1Cc1ccccc1	-24.1	-81.7*	-0.3%	-36.7
CCN1CCN(CCCN(Cc2ccco2)C(=S)Nc2ccc(Cl)c(C)c2)CC1	-1.1	-28.5	-0.1%	-15.0
SMILES	Giardia kill	DRD3 antagonist	B2AR arrestin	DRD3 agonist
Cc1ccc(OCCn2c(Br)nc3c2c(=O)n(C)c(=O)n3C)cc1	7.4	14.8	-0.6%	35.3*
O=C(C1=C[C@@H](c2ccccc2)C[C@@H](OCc2ccc(CO)cc2)O1)N1CCN(Cc2ccc3c(c2)OCO3)CC1	0.2	?	0.0%	-8.4
COc1ccc(N2CCN(C(=O)CN3C(=O)NC4(CCCc5ccccc54)C3=O)CC2)cc1 (stereo unspecified)	?	-73.6*	0.0%	-10.1
COc1cccc(C(=O)N2CCN(C(=O)c3cccc4ccccc34)CC2)c1OC	-11.3	-5.5	0.3%	5.8
COCCNCCOCCOc1ccc(Cl)c(C)c1	-16.6	-51.8*	-0.4%	-20.2
CCCc1[nH]nc2c1C(c1ccc(O)c(OC)c1)C(C#N)=C(N)O2 (stereo unspecified)	-4.1	2.9	-1.1%	3.6
Clc1nc(NCC2CCCO2)c2[nH]cnc2n1 (stereo unspecified)	15.6	·	·	·
c1ccc(OCCN2CCN(C(c3ccccc3)c3ccccc3)CC2)cc1	1.2	-89.5*	0.4%	-14.0
Cc1cccc(C)c1NC(=O)Nc1nnc([C@H]2C[C@H](O)[C@@H](CO)O2)s1	·	0.5	·	9.8
CCc1ccc(C2/C=C\CNC(c3ccccc3)C(=O)N2Cc2ccc(C)cc2)cc1 (stereo unspecified)	-4.1	·	·	·
CCCCCCSc1cc(-c2nc3cnccn3c2NCc2ccccc2)ccc1OC	2.0	130.8	2.6%	51.5*
COc1cccc(NC(=S)N(CCCN2CCCC(C)C2)Cc2cccs2)c1 (stereo unspecified)	5.4	-80.2*	0.2%	-11.0
CCCCNc1c(-c2ccc(SC(C)CC)cc2)nc2ccc(Cl)cn12 (stereo unspecified)	·	-23.8	·	-14.0
CCCCCCCCCCCCCCCCSCC(COC)COP(=O)([O-])OCC[N+](C)(C)C (stereo unspecified)	·	·	·	5.4
CC(C)(C)OC(=O)N[C@@H](Cc1ccccc1)c1nnc(S(=O)(=O)Cc2ccccc2)o1	·	·	-3.0%	·
COc1ccc(OC)c(/C(O)=C/C(=O)C(=O)Nc2ccccc2OC)c1	1.3	-66.7*	0.1%	7.5
Cc1cc(C)[n+]2n1C(=O)C(c1ccccc1)=C2[O-]	5.2	-13.4	-0.2%	49.7*!
Cc1ccccc1NC(=O)Nc1nnc([C@@H]2C[C@H](O)[C@@H](CO)O2)s1	·	0.0	·	53.9*
O=C(CN1CCC(C(=O)c2ccc(F)cc2)CC1)Nc1ccc(F)cc1	12.7	-70.8*	0.2%	0.6
COc1ccc2sc(N(CCN(C)C)C(=O)/C=C/c3cccs3)nc2c1	19.7	-86.0*	0.1%	-17.0
Cc1ccc(-n2nc(C(=O)N3CCN(c4cccc(C(F)(F)F)c4)CC3)c3c4ccccc4n(C)c3c2=O)cc1	·	·	·	-17.8
O=C1C=C(NC2CCCC2)CC(c2ccccc2)C1 (stereo unspecified)	17.2	-1.8	3.55µM*	4.8
CCOc1ccc(CCNC(=O)Cn2nc(CC)n3c(cc4c(OC)cccc43)c2=O)cc1OCC	·	·	·	-12.5
CCCCCCCCNCCS(=O)(=O)NCCCCCCCC	2.2	-7.2	·	-2.4
Cc1[nH]c2ccccc2c1C(C#N)(C#N)C1C(=O)c2ccccc2C1=O	10.8	-88.8*	-0.1%	-20.5
SMILES	Giardia kill	DRD3 antagonist	B2AR arrestin	DRD3 agonist
CS(=O)(=O)N1CCCC(C(=O)c2cccc(Cl)c2)C1 (stereo unspecified)	-14.5	-12.0	-0.8%	-5.0
COc1ccc(C)cc1NC(=O)CCN1CCN(c2ccccc2)CC1	-10.1	?	0.2%	39.3*
COc1ccc(Cl)cc1NC(=O)NCC1CCN(C(=O)OC(C)(C)C)CC1	2.5	-72.5*	-0.9%	-44.9
CCOC(=O)C1(CCOc2ccccc2)CCN(Cc2cccc(OCCO)c2)CC1	30.5	-15.7	-0.4%	-11.9
Clc1cccc(CN2CCC(Cc3ccccc3)CC2)c1	-5.4	-78.5*	-0.5%	-62.1
O=[N+]([O-])c1ccc(CN2CCN(c3ccc(Cl)cc3)CC2)o1	-93.7*	-26.8	-0.4%	-14.3
CC(C)(C)c1ccc(C(=O)CC(Sc2ccc(Cl)cc2)C(=O)O)cc1 (stereo unspecified)	-0.9	-64.0*	-0.2%	-16.6
